Experiment in all cases: yeast three-hybrid, YBZ-1, SC-Leu-His + 0.5 mM 3-AT, 4 days
What all share (conditions): tags: N-Gal4 AD-HA kept; label: inside an RPR1-promoter hybrid RNA with tandem MS2 sites; ssRNA

One test has as its target PUM1 PUF domain R8-PWN (Homo sapiens, UniProt Q14671 828-1176, N1122P;Y1123W;Q1126N). The method, boiled down: (§1)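 Pumilio-1 PUF domain libraries, randomized at the three base-contacting residues of each repeat, were co-expressed with matching RNA elements from a centromeric plasmid in strain YBZ-1, which carries a LexA–MS2 coat fusion and a HIS3 reporter. Transformants grew for four days on SC-Leu (input) or on SC-Leu-His + 0.5 mM 3-AT (selection), and the repeat regions were PCR-amplified and Illumina-sequenced. The interaction score is the log change in variant frequency from input to selection. That logarithm is base 2, with a pseudocount of 1 where a variant was absent.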

The target of the next test is PUM1 PUF domain R8-KWC (Homo sapiens, UniProt Q14671 828-1176, N1122K;Y1123W;Q1126C). An outline of the steps: as §1
Sequence of PUM1 PUF domain R8-KWC (Q14671 828-1176 N1122K/Y1123W/Q1126C): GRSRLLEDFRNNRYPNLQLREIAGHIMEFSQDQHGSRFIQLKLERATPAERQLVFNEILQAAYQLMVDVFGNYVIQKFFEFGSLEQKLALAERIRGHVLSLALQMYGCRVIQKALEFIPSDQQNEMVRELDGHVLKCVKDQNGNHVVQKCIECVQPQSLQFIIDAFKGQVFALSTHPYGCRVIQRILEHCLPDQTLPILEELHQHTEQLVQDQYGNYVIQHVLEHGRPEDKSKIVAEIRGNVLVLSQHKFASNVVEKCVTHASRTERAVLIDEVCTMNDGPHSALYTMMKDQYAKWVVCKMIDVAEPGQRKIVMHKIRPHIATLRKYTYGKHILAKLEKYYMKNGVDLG
In another test the target is PUM1 PUF domain R3-LFR (Homo sapiens, UniProt Q14671 828-1176, C935L;R936F;Q939R). The method, boiled down:
as §1

A further test addresses PUM1 PUF domain R3-FRD (Homo sapiens, UniProt Q14671 828-1176, C935F;Q939D). The method, boiled down:
as §1

A further test deals with PUM1 PUF domain R3-LWD (Homo sapiens, UniProt Q14671 828-1176, C935L;R936W;Q939D). The method, boiled down: as §1
Sequence of PUM1 PUF domain R3-LWD (Q14671 828-1176 C935L/R936W/Q939D): as the sequence (Q14671 828-1176 N1122K/Y1123W/Q1126C) above, with C108L, R109W, Q112D, K295N, W296Y, C299Q counted along it
Another test has as its target PUM1 PUF domain R3-FQC (Homo sapiens, UniProt Q14671 828-1176, C935F;R936Q;Q939C). An outline of the steps:
as §1

In the next test the target is PUM1 PUF domain R3-PWA (Homo sapiens, UniProt Q14671 828-1176, C935P;R936W;Q939A). The method, boiled down:
as §1

The next test has as its target PUM1 PUF domain R1-RSS (Homo sapiens, UniProt Q14671 828-1176, S863R;R864S;Q867S). An outline of the steps: as §1
Another test addresses PUM1 PUF domain R1-QYK (Homo sapiens, UniProt Q14671 828-1176, S863Q;R864Y;Q867K). The method, boiled down:
as §1

The target of a further test is PUM1 PUF domain R3-RPV (Homo sapiens, UniProt Q14671 828-1176, C935R;R936P;Q939V). The method, boiled down: as §1
Sequence of PUM1 PUF domain R3-RPV (Q14671 828-1176 C935R/R936P/Q939V): as the sequence (Q14671 828-1176 N1122K/Y1123W/Q1126C) above, with C108R, R109P, Q112V, K295N, W296Y, C299Q counted along it
The next test deals with PUM1 PUF domain R4-AMA (Homo sapiens, UniProt Q14671 828-1176, N971A;H972M;Q975A). The method, boiled down: as §1
Sequence of PUM1 PUF domain R4-AMA (Q14671 828-1176 N971A/H972M/Q975A): as the sequence (Q14671 828-1176 N1122K/Y1123W/Q1126C) above, with N144A, H145M, Q148A, K295N, W296Y, C299Q counted along it
The next test addresses PUM1 PUF domain R5-PFP (Homo sapiens, UniProt Q14671 828-1176, C1007P;R1008F;Q1011P). An outline of the steps: as §1
A further test concerns the target PUM1 PUF domain R5-TRL (Homo sapiens, UniProt Q14671 828-1176, C1007T;Q1011L). An outline of the steps: as §1
In another test the target is PUM1 PUF domain R3-PYL (Homo sapiens, UniProt Q14671 828-1176, C935P;R936Y;Q939L). The method, boiled down: as §1
A further test deals with PUM1 PUF domain R4-GMG (Homo sapiens, UniProt Q14671 828-1176, N971G;H972M;Q975G). An outline of the steps:
as §1

Another test deals with T1, PUM1 PUF domain R6-THR (Homo sapiens, UniProt Q14671 828-1176, N1043T;Y1044H;Q1047R).
T1 sequence: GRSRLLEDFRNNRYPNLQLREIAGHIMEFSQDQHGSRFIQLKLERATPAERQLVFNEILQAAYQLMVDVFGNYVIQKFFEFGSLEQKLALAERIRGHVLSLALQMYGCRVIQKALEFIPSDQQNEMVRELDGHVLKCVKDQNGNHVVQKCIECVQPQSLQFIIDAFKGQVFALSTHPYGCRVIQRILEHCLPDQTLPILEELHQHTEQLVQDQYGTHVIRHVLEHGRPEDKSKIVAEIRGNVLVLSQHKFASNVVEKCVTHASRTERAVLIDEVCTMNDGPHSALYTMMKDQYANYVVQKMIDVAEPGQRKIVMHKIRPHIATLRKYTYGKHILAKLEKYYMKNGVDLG
An outline of the steps: as §1

In another test the target is PUM1 PUF domain R5-KRM (Homo sapiens, UniProt Q14671 828-1176, C1007K;Q1011M). An outline of the steps:
as §1

The next test has as its target PUM1 PUF domain R5-SNS (Homo sapiens, UniProt Q14671 828-1176, C1007S;R1008N;Q1011S). The method, boiled down:
as §1

A further test deals with PUM1 PUF domain R4-VNG (Homo sapiens, UniProt Q14671 828-1176, N971V;H972N;Q975G). An outline of the steps:
as §1

Another test addresses PUM1 PUF domain R4-FNH (Homo sapiens, UniProt Q14671 828-1176, N971F;H972N;Q975H). The method, boiled down: as §1

Sequence of PUM1 PUF domain R3-PWA (Q14671 828-1176 C935P/R936W/Q939A): as the sequence (Q14671 828-1176 N1122K/Y1123W/Q1126C) above, with C108P, R109W, Q112A, K295N, W296Y, C299Q counted along it
Sequence of PUM1 PUF domain R5-KRM (Q14671 828-1176 C1007K/Q1011M): as the sequence (Q14671 828-1176 N1122K/Y1123W/Q1126C) above, with C180K, Q184M, K295N, W296Y, C299Q counted along it
Sequence of PUM1 PUF domain R1-QYK (Q14671 828-1176 S863Q/R864Y/Q867K): as the sequence (Q14671 828-1176 N1122K/Y1123W/Q1126C) above, with S36Q, R37Y, Q40K, K295N, W296Y, C299Q counted along it
Sequence of PUM1 PUF domain R5-SNS (Q14671 828-1176 C1007S/R1008N/Q1011S): as the sequence (Q14671 828-1176 N1122K/Y1123W/Q1126C) above, with C180S, R181N, Q184S, K295N, W296Y, C299Q counted along it
Sequence of PUM1 PUF domain R3-FQC (Q14671 828-1176 C935F/R936Q/Q939C): as the sequence (Q14671 828-1176 N1122K/Y1123W/Q1126C) above, with C108F, R109Q, Q112C, K295N, W296Y, C299Q counted along it
Sequence of PUM1 PUF domain R4-FNH (Q14671 828-1176 N971F/H972N/Q975H): as the sequence (Q14671 828-1176 N1122K/Y1123W/Q1126C) above, with N144F, H145N, Q148H, K295N, W296Y, C299Q counted along it

On to “GGCUAGAACUAGUGGAUCCCCCGGCGCCCGGCGGCUCGAGCCCGGGUAAGCGUAAAUAGUCUGCAUGCCGCCGGGCGCCAUGCCUGCAGGUCGACUCUAGAAAACAUG”, for which the binding signal is 3.44 log2 enrichment (interaction score) with PUM1 PUF domain R8-PWN and 4.87 log2 enrichment (interaction score) with PUM1 PUF domain R8-KWC.
Regarding “GGCUAGAACUAGUGGAUCCCCCGGCGCCCGGCGGCUCGAGCCCGGGUAAGUGUAAGUAGUCUGCAUGCCGCCGGGCGCCAUGCCUGCAGGUCGACUCUAGAAAACAUG”, the binding signal was 5.96 log2 enrichment (interaction score) in the test with PUM1 PUF domain R3-LFR; 5.68 log2 enrichment (interaction score) in the test with PUM1 PUF domain R3-FRD; 4.02 log2 enrichment (interaction score) with PUM1 PUF domain R3-LWD; 3.36 log2 enrichment (interaction score) with PUM1 PUF domain R3-FQC; 0.42 log2 enrichment (interaction score) with PUM1 PUF domain R3-PWA.
Turning to “GGCUAGAACUAGUGGAUCCCCCGGCGCCCGGCGGCUCGAGCCCGGGUAAGUGUAAAUGGUCUGCAUGCCGCCGGGCGCCAUGCCUGCAGGUCGACUCUAGAAAACAUG”, the binding signal with PUM1 PUF domain R1-RSS was 2.55 log2 enrichment (interaction score).
Turning to “GGCUAGAACUAGUGGAUCCCCCGGCGCCCGGCGGCUCGAGCCCGGGUAAGUGUAAAUCGUCUGCAUGCCGCCGGGCGCCAUGCCUGCAGGUCGACUCUAGAAAACAUG”, the figures for the binding signal with PUM1 PUF domain R1-RSS and with PUM1 PUF domain R1-QYK were 3.93 log2 enrichment (interaction score) and 6.38 log2 enrichment (interaction score), respectively.
Turning to “GGCUAGAACUAGUGGAUCCCCCGGCGCCCGGCGGCUCGAGCCCGGGUAAGUGUAAAUUGUCUGCAUGCCGCCGGGCGCCAUGCCUGCAGGUCGACUCUAGAAAACAUG”, the binding signal in the test with PUM1 PUF domain R1-RSS was 3.21 log2 enrichment (interaction score).
As for “GGCUAGAACUAGUGGAUCCCCCGGCGCCCGGCGGCUCGAGCCCGGGUAAGUGUAAUUAGUCUGCAUGCCGCCGGGCGCCAUGCCUGCAGGUCGACUCUAGAAAACAUG”, the binding signal with PUM1 PUF domain R3-LFR was 5 log2 enrichment (interaction score); in the test with PUM1 PUF domain R3-LWD, 1.73 log2 enrichment (interaction score); with PUM1 PUF domain R3-RPV, 2.55 log2 enrichment (interaction score); with PUM1 PUF domain R3-PWA, 2.19 log2 enrichment (interaction score).
Regarding “GGCUAGAACUAGUGGAUCCCCCGGCGCCCGGCGGCUCGAGCCCGGGUAAGUGUACAUAGUCUGCAUGCCGCCGGGCGCCAUGCCUGCAGGUCGACUCUAGAAAACAUG”, the binding signal in the test with PUM1 PUF domain R4-AMA is 1.77 log2 enrichment (interaction score).
Turning to “GGCUAGAACUAGUGGAUCCCCCGGCGCCCGGCGGCUCGAGCCCGGGUAAGUGUAAAUAGUCUGCAUGCCGCCGGGCGCCAUGCCUGCAGGUCGACUCUAGAAAACAUG”, the binding signal with PUM1 PUF domain R5-PFP is 4.69 log2 enrichment (interaction score); with PUM1 PUF domain R5-TRL it was 3.3 log2 enrichment (interaction score); with PUM1 PUF domain R3-PYL it was 5.55 log2 enrichment (interaction score); with PUM1 PUF domain R4-GMG it was 1.25 log2 enrichment (interaction score); with PUM1 PUF domain R3-LFR it was 1.74 log2 enrichment (interaction score); with PUM1 PUF domain R6-THR, 3.12 log2 enrichment (interaction score). Besides, the binding signal in the test with PUM1 PUF domain R4-AMA is 2.2 log2 enrichment (interaction score); in the test with PUM1 PUF domain R5-KRM, 2.19 log2 enrichment (interaction score); with PUM1 PUF domain R3-PWA it was 4.48 log2 enrichment (interaction score).
“GGCUAGAACUAGUGGAUCCCCCGGCGCCCGGCGGCUCGAGCCCGGGUAAGUGUUAAUAGUCUGCAUGCCGCCGGGCGCCAUGCCUGCAGGUCGACUCUAGAAAACAUG”: the binding signal in the test with PUM1 PUF domain R5-TRL is 2.18 log2 enrichment (interaction score); with PUM1 PUF domain R5-SNS, 3.23 log2 enrichment (interaction score); in the test with PUM1 PUF domain R5-KRM, 3.73 log2 enrichment (interaction score).
As for “GGCUAGAACUAGUGGAUCCCCCGGCGCCCGGCGGCUCGAGCCCGGGUAAGUGUAUAUAGUCUGCAUGCCGCCGGGCGCCAUGCCUGCAGGUCGACUCUAGAAAACAUG”, the binding signal is 2.85 log2 enrichment (interaction score) with PUM1 PUF domain R4-GMG, 2.54 log2 enrichment (interaction score) with PUM1 PUF domain R4-VNG, 2.78 log2 enrichment (interaction score) in the test with PUM1 PUF domain R4-AMA and 5.93 log2 enrichment (interaction score) with PUM1 PUF domain R4-FNH.

These data come from paper PMC8384837, “Expanding the binding specificity for RNA recognition by a PUF domain”.
